Source: PMC11995724, “Antibiotic target discovery by integrated phenotypic and activity-based profiling of electrophilic fragments” (Cell chemical biology, 2025)
About 110 (3.4%) of roughly 3,200 compounds showed an effect of 50% or more. Only a selection was taken, and strong results are over-represented in it overall.

What follows are molecules tested on T1, V. cholerae SAD30. Details: relative growth, OD600, LB; 25 µM; inhibitor.
T1 construct: SAD30
Parameters: species or system S. aureus MSSA476 (TSB) or V. cholerae SAD30 (LB); 384-well bacterial growth screen at 25 uM, OD600 relative to DMSO control

SMILES	% of control remaining [%]
O=C1C=CC(=O)N1CCc1ccc(F)cc1 [10-C21, 1-[2-(4-fluorophenyl)ethyl]-2,5-dihydro-1H-pyrrole-2,5-dione]	34.7555
C=CC(=O)NCc1cn([C@@H]2COC[C@H]2OC)nn1 [1-J17, N-({1-[(3R,4S)-4-methoxyoxolan-3-yl]-1H-1,2,3-triazol-4-yl}methyl)prop-2-enamide]	85.0523
C=CC(=O)Nc1sc2c(c1C(N)=O)CCCCC2 [1-F21, 2-(prop-2-enamido)-4H,5H,6H,7H,8H-cyclohepta[b]thiophene-3-carboxamide]	88.1913
CN(c1ccccc1)S(=O)(=O)c1cccc(NC(=O)CCl)c1 [4-H04, 2-chloro-N-{3-[methyl(phenyl)sulfamoyl]phenyl}acetamide]	111.106
N#CC(=Cc1cccc(O)c1)C(=O)Nc1ccc(N2CCOCC2)cc1 [8-I14, 2-cyano-3-(3-hydroxyphenyl)-N-[4-(morpholin-4-yl)phenyl]prop-2-enamide]	71.0401
CC(Cl)C(=O)NC(=O)Nc1ccccc1 (stereo not shown) [5-I21, 3-(2-chloropropanoyl)-1-phenylurea]	104.066
CC(Cl)C(=O)N1CCc2ncccc2C1 (stereo not drawn) [7-I19, 2-chloro-1-(5,6,7,8-tetrahydro-1,6-naphthyridin-6-yl)propan-1-one]	77.5814
C=CC(=O)N1CCOCC1c1cc(F)cc(F)c1 (stereo not shown) [2-O16, 1-[3-(3,5-difluorophenyl)morpholin-4-yl]prop-2-en-1-one]	92.203
CCc1ccc(C(=O)CCl)cc1 [10-F18, 2-chloro-1-(4-ethylphenyl)ethan-1-one]	26.1835
Cc1cc(C(=O)C(C)Cl)c(C)n1Cc1ccco1 (stereo not shown) [10-E06, 2-chloro-1-{1-[(furan-2-yl)methyl]-2,5-dimethyl-1H-pyrrol-3-yl}propan-1-one]	94.9153
O=C1CCc2cc(C(=O)CCl)ccc2N1 [10-M03, 6-(2-chloroacetyl)-1,2,3,4-tetrahydroquinolin-2-one]	23.534
N#CC(=Cc1cc2ccccc2o1)C(=O)NCc1ccco1 [9-O08, 3-(1-benzofuran-2-yl)-2-cyano-N-[(furan-2-yl)methyl]prop-2-enamide]	80.4215
COc1cc(Cl)c(C)cc1N1C(=O)C=CC1=O [10-B15, 1-(4-chloro-2-methoxy-5-methylphenyl)-2,5-dihydro-1H-pyrrole-2,5-dione]	23.534
O=C(CCl)Nc1cc(Cl)cc(Cl)c1 [4-K09, 2-chloro-N-(3,5-dichlorophenyl)acetamide]	84.8825
COc1ccc(Cl)cc1N1C(=O)C=CC1=O [10-K10, 1-(5-chloro-2-methoxyphenyl)-2,5-dihydro-1H-pyrrole-2,5-dione]	24.1574
CC(Cl)C(=O)N(C)Cc1ccccc1 (stereo not shown) [6-I13, N-benzyl-2-chloro-N-methylpropanamide]	78.87
